According to PubChem BioAssay AID686979 (National Center for Advancing Translational Sciences (NCATS), 2013):
Screen size: about 420,000 compounds; about 50,000 (12%) were called active. Inconclusive results (about 26%) are left out. Shown is part of a subset that was picked to be rich in actives. A number with no mark means an inactive call. Calls follow the shape of the dose curve; as a rule, active = well fitted inhibition curve with a large enough effect; inconclusive = small, poorly fitted or top-dose-only effect; inactive = flat fitted curve, though single readings scatter.
% is scaled to controls: 0 for no effect and ±100 for the full control effect; potency is read from the fitted curve at half-maximal effect.

Experiment: qHTS for Inhibitors of human tyrosyl-DNA phosphodiesterase 1 (TDP1): qHTS in cells in presence of CPT; also: nearly all actives have a fitted effect of over 55% in size
Conditions: chicken DT40 Tdp1-/-;hTDP1 cells + 20 nM CPT, ATP luminescence, 48 h; series mostly up to 46.2 µM; activity change, negative = growth inhibition: at the top concentration
Outline: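 Cell growth measured by CellTiter-Glo luminescence after a minimum 48 h, 37 C compound exposure with 20 nM CPT in Tdp1-knockout DT40 cells stably expressing hTDP1, seeded 400/well; qHTS titration format.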
With CC(=O)Nc1ccc(OCC(=O)NCc2ccc(C)cc2)cc1 the “activity change, negative = growth inhibition” value was 1.79%.
With Cc1[nH]nc(SCC(=O)NCC(C)C)c1[N+](=O)[O-] the “activity change, negative = growth inhibition” value was 2.73%.
With CCOC(=O)CSc1nnc(NC(=O)C2CC(=O)N(c3ccc(F)cc3)C2)s1 (centres undefined) the “activity change, negative = growth inhibition” value was -2.28%.
In the case of O=[N+]([O-])c1ccc(N2CCN(S(=O)(=O)c3ccccc3)CC2)cc1N1CCc2ccccc2C1, the “activity change, negative = growth inhibition” value was 7.97%.
For COc1cc(OC)cc(-c2sc3ccc(OC)cc3c2-c2ccc3cc[nH]c3c2)c1, the “activity change, negative = growth inhibition” value was 2.8%.
For O=C1/C(=C/c2ccc3c(c2)OCO3)CCC/C1=C\c1ccc2c(c1)OCO2, the “activity change, negative = growth inhibition” value was -23.1%.
For Cc1oc(C)c2c(=O)cc(-c3ccc4c(c3)OCO4)cc(OC(=O)c3ccc(Cl)cc3)c12, the Potency was 20.6 µM (active).
For COc1ccccc1CNC(=O)CCCN1C(=O)NC2(CCCC2)C1=O, the “activity change, negative = growth inhibition” value was -16.4%.
In the case of C[C@H](NC(=O)c1nc[nH]c1C(=O)N[C@@H](C)C(=O)OC(C)(C)C)C(=O)OC(C)(C)C, the “activity change, negative = growth inhibition” value was -25.7%.
In the case of COCCNc1ccnc(-c2cccc(NS(C)(=O)=O)c2)n1, the “activity change, negative = growth inhibition” value was -0.332%.
For CCCOc1ccc(C2c3c(oc4cc(C)c(C)cc4c3=O)C(=O)N2CCCN2CCOCC2)cc1 (centres undefined), the “activity change, negative = growth inhibition” value was -5.72%.
For CN1C(=O)[C@H]2[C@@H](/C=C/c3ccccc3)N3C(=O)CN(Cc4ccc(-c5ccccc5)cc4)C(=O)[C@@]3(C)[C@H]2C1=O, the Potency was 25.9 µM (active).
In the case of CCCCCCCC1(C)NC(=O)N(CC(=O)Nc2cc(C)on2)C1=O (centres undefined), the “activity change, negative = growth inhibition” value was -1.42%.
With COc1ccc(N2CCN(C(=O)CNC(=O)c3ccc(Br)o3)CC2)cc1 the “activity change, negative = growth inhibition” value was 13.1%.
For CCC(C)(C)NC(=O)CN(C(=O)C(=O)Nc1ccc2c(c1)OCCO2)C(C)(C)CC, the “activity change, negative = growth inhibition” value was -19.8%.
In the case of Cc1ccc(OCCOc2cccc(/C=N/NC(N)=O)c2)cc1, the “activity change, negative = growth inhibition” value was 16.1%.
For C[C@H]1CN([C@@H](C)CO)C(=O)CCCn2cc(nn2)CO[C@@H]1CN(C)S(=O)(=O)c1ccc(-n2cccn2)cc1, the “activity change, negative = growth inhibition” value was -13.4%.
In the case of Cc1[nH]n(-c2ccccc2)c(=O)c1/C=N/NC(=O)c1ccoc1C, the Potency was 1.46 µM (active).
With O=C(NCCc1ccc(Cl)cc1)C1CC(=O)N(C2CCCCC2)C1 (centres undefined) the “activity change, negative = growth inhibition” value was -11.4%.
With CN(CC(=O)Nc1ccccc1F)S(=O)(=O)c1ccc2c(c1)c(=O)n(C)c(=O)n2C the “activity change, negative = growth inhibition” value was -15.7%.
For CCOc1cccc(NC(=O)CC#N)c1, the “activity change, negative = growth inhibition” value was 11%.
For C/C(=N\NC(=O)c1nc(C)cc(C)n1)c1ccccc1, the “activity change, negative = growth inhibition” value was 10.9%.
For Cc1ccc(N/C=C/C(=O)c2ccccc2)cc1C, the “activity change, negative = growth inhibition” value was 0.497%.
In the case of COc1ccc(Cl)cc1NC(=O)CSc1nc2ccccc2c2nc(-c3ccccc3)nn12, the “activity change, negative = growth inhibition” value was -13.4%.
For COc1ccc2nc(Nc3nc(-c4ccncc4)cs3)sc2c1, the “activity change, negative = growth inhibition” value was -20%.
With CCC(C)NC(=O)Cn1c(=O)n(-c2ccc(Cl)cc2)c(=O)c2c3c(sc21)CCCC3 (centres undefined) the “activity change, negative = growth inhibition” value was -16.5%.
With Cc1[nH]c2ccccc2c1C(=O)C(C)Sc1nnc(C2CC2)o1 (centres undefined) the “activity change, negative = growth inhibition” value was -13.7%.
For COc1ccccc1Cc1c(-c2ccc(Cl)cc2)nc2c3ccccc3ccn12, the Potency was 25.9 µM (active).
In the case of CCN1CCN(CCCNC(=O)c2ccc3c(c2)sc2nc(-c4ccc(OC)cc4)cn23)CC1, the Potency was 0.92 µM (active).
For O=C(NNC(=O)C1CCCC1)c1ccc(F)cc1, the “activity change, negative = growth inhibition” value was -1.66%.
With Cc1ccccc1C(=O)N1CCC(C(=O)Nc2ccc(S(=O)(=O)N(C)C(C)C)cc2)CC1 the Potency was 14.6 µM (active).
With CC1=C(C(N)=O)C(c2ccc(F)cc2)n2nc(CCCO)nc2N1 (centres undefined) the “activity change, negative = growth inhibition” value was 4.64%.
With Cc1cccc(C)c1NC(=O)CS(=O)CC(=O)N1CCN(c2ccccc2)CC1 (centres undefined) the “activity change, negative = growth inhibition” value was -12.8%.
With COc1cccc(NC(=O)CSc2nnc(C3CCCCC3)n2N)c1 the “activity change, negative = growth inhibition” value was -9.54%.
For CC(C)Oc1ccc(CN2CCC2(C)C(=O)NCc2ccc(C(F)(F)F)cc2)cc1 (centres undefined), the Potency was 25.9 µM (active).
For O=C(/C=C/c1ccccc1[N+](=O)[O-])OC1CCCCC1=O (centres undefined), the “activity change, negative = growth inhibition” value was -14.9%.
In the case of O=C(CCS(=O)(=O)c1ccccc1Cl)Nc1ccc(S(=O)(=O)Nc2ncccn2)cc1, the “activity change, negative = growth inhibition” value was -10.7%.
For Cc1ccc(CNC(=O)C(=O)c2cn(CC(=O)N3CCOCC3)c3ccccc23)cc1, the “activity change, negative = growth inhibition” value was 6.23%.
In the case of O=C(NN1C(=O)C2C3C=CC(C3)C2C1=O)c1ccco1 (centres undefined), the “activity change, negative = growth inhibition” value was 12.1%.
For CC(OC(=O)CNC(=O)c1ccc(Cl)c([N+](=O)[O-])c1)C(=O)NCc1ccco1 (centres undefined), the “activity change, negative = growth inhibition” value was 9.09%.
With COc1cc(C(=O)N/C(=C\c2cn(C)c3ccccc23)C(=O)N2CCOCC2)cc(OC)c1OC the “activity change, negative = growth inhibition” value was 12.5%.
With CN1OC[C@@H]2CN(C(=O)C(C)(C)C)[C@H](c3ccc(-n4ccnc4)cc3)C[C@@H]21 the “activity change, negative = growth inhibition” value was -11.7%.
In the case of CCN(CC)CCCN=C(N)N, the “activity change, negative = growth inhibition” value was -4.33%.
In the case of OC(CBr)CN1CCCCC1 (centres undefined), the “activity change, negative = growth inhibition” value was -5.66%.
With Nc1ccn(CC(=O)N2CCN(c3ccccn3)CC2)c(=O)n1 the “activity change, negative = growth inhibition” value was 9.16%.
In the case of CCC(=O)N1c2ccc(S(=O)(=O)CCC(=O)N3CCN(c4ccccc4)CC3)cc2CC1C (centres undefined), the “activity change, negative = growth inhibition” value was -22.3%.
In the case of CC(C)(C)C(=O)/C(C#N)=C/c1ccc(O)cc1, the “activity change, negative = growth inhibition” value was -4.28%.
With Cc1cccc(N2CCN(C(=O)c3cccc(S(=O)(=O)N4CCc5ccccc5C4)c3)CC2C)c1 (centres undefined) the Potency was 9.2 µM (active).
In the case of CCOc1cccc(OCCCOc2cccc3cccnc23)c1, the “activity change, negative = growth inhibition” value was -20.9%.
For O=C(Nc1ccccc1)c1ccco1, the “activity change, negative = growth inhibition” value was -13.8%.
With CC(C)c1nc2cc(C(=O)NC(C)c3cnn(C)c3)ccc2o1 (centres undefined) the “activity change, negative = growth inhibition” value was 4.73%.
In the case of O=C(Oc1c(-c2ccco2)oc2ccccc2c1=O)c1cccnc1, the Potency was 16.4 µM (active).
With COCc1cc(C)nc2sc(C(=O)NC3CCCCC3)c(N)c12 the “activity change, negative = growth inhibition” value was -21.3%.
In the case of c1ccc2c(C[n+]3csc4ccccc43)cccc2c1, the Potency was 0.92 µM (active).
With CCNC(=O)C1(C)CCCN1C(=O)c1ccc(N(C)C)cc1 (centres undefined) the “activity change, negative = growth inhibition” value was -2.17%.
With O=C(NCCC1CCCCN1S(=O)(=O)c1ccc(F)cc1)C(=O)NC1CC1 (centres undefined) the “activity change, negative = growth inhibition” value was 0.311%.
For COc1ccc(C)cc1Nc1nc(-c2c(C)[nH]c3ccccc23)cs1, the “activity change, negative = growth inhibition” value was -20.2%.
With CC(=O)Nc1cccc([N+](=O)[O-])c1 the “activity change, negative = growth inhibition” value was -1.73%.
With CN(C)c1ccc(-c2nc(NCCN3CCOCC3)c3ccccc3n2)cc1 the Potency was 5.8 µM (active).
In the case of CCOc1ccc(-c2cc3nc(C4CCN(C(=O)OC(C)(C)C)CC4)c(C(=O)Nc4cccc(CC)c4)cn3n2)cc1, the Potency was 23.1 µM (active).
In the case of CCc1nc2c(OCc3ccc(Cl)cc3Cl)cccn2c1N(C)C(=O)C(C)C, the Potency was 7.31 µM (active).
In the case of CC(C)(C)C(=O)c1c(N)[nH]c(C(=O)c2ccccc2)c1-c1ccc(F)cc1, the “activity change, negative = growth inhibition” value was -29.4%.
For O=c1[nH]c2cccnc2n(CCNc2ncc(C(F)(F)F)cc2Cl)c1=O, the “activity change, negative = growth inhibition” value was 5.87%.
For CCC(C)c1ccccc1N1CC(C(=O)N2CCN(S(=O)(=O)c3ccc(F)cc3)CC2)CC1=O (centres undefined), the “activity change, negative = growth inhibition” value was -14.4%.
